{"source": "PubChem BioAssay (Tox21)", "note": "Records with an inconclusive call do not appear. The source made the active and inactive calls. Calls come from the whole dose curve; as a rule, active = well fitted inhibition curve with a large enough effect in the signal ratio in the repeat runs (not every such curve was filed as active); inconclusive = weak or mixed curves, or effect the other way; inactive = no such curve, though single readings can be large or run the other way; the % refers to the signal ratio. % is set by controls: 0 for no effect and ±100 for the full control effect.", "data": [{"target": "Vitamin D3 receptor (Homo sapiens) (UniProt P11473)", "sequence (P11473 whole entry, looked up)": "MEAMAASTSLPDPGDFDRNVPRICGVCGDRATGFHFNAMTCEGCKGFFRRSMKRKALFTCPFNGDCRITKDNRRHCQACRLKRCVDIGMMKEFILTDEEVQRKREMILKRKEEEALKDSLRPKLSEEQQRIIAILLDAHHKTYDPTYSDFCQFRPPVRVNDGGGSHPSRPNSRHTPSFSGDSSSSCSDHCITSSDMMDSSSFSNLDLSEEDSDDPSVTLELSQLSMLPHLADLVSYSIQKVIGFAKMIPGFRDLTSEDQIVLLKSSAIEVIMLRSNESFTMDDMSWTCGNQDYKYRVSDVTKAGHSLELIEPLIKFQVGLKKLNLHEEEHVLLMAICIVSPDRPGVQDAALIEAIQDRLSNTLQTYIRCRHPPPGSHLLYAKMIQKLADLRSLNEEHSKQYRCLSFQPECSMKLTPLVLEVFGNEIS", "test": "qHTS assay to identify small molecule antagonists of the vitamin D receptor (VDR) signaling pathway (AID 743223)", "conditions": "VDR-UAS-bla HEK293T, beta-lactamase FRET ratio, 16 h; series mostly up to 61 µM; activity change, negative = inhibition: at the top concentration", "outline": "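Inhibition of agonist-driven VDR signalling is scored in VDR-bla cells: 3 nM final 1alpha,25-dihydroxyvitamin D3 plus compound, 16 h at 37C, then beta-lactamase detection by FRET substrate fluorescence after 2 h.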", "values": [{"smiles": "CN1CCC(=C2c3ccccc3CC(=O)c3sccc32)CC1", "activity change, negative = inhibition": "2.3% (inactive)"}, {"smiles": "O=c1cc(-c2ccccc2)oc2ccccc12", "activity change, negative = inhibition": "-11.7% (inactive)"}, {"smiles": "OC(CCN1CCCCC1)(c1ccccc1)C1CC2C=CC1C2", "note": "(stereo not drawn)", "activity change, negative = inhibition": "4.47% (inactive)"}, {"smiles": "N#Cc1ccc(C2CCCc3cncn32)cc1", "note": "(stereo not drawn)", "activity change, negative = inhibition": "-23.8% [at 28.5 µM] (inactive)"}, {"smiles": "COCCCOCCCOC", "activity change, negative = inhibition": "-21% (inactive)"}, {"smiles": "Oc1ccc(C2CNCCc3c2cc(O)c(O)c3Cl)cc1", "note": "(stereo not drawn)", "activity change, negative = inhibition": "4.18% (inactive)"}, {"smiles": "O=C1NC(=O)[C@@]2(CCOc3ccc(F)cc32)N1", "activity change, negative = inhibition": "-4.63% (inactive)"}, {"smiles": "CCC=O", "activity change, negative = inhibition": "5.37% [at 78.8 µM] (inactive)"}, {"smiles": "OC1CCCCC1c1ccccc1", "note": "(stereo not drawn)", "activity change, negative = inhibition": "0.398% (inactive)"}, {"smiles": "O=[N+]([O-])c1ccc(F)cc1F", "activity change, negative = inhibition": "10.9% [at 78.8 µM] (inactive)"}, {"smiles": "C/C=C(\\C)C#N", "activity change, negative = inhibition": "5.09% (inactive)"}, {"smiles": "NC(CSCC(=O)O)C(=O)O", "note": "(stereo not drawn)", "activity change, negative = inhibition": "-2.11% (inactive)"}, {"smiles": "CCCN1CCCC[C@H]1C(=O)Nc1c(C)cccc1C", "activity change, negative = inhibition": "6.41% (inactive)"}, {"smiles": "CC(C)(C)c1nnc(NS(=O)(=O)c2ccccc2)s1", "activity change, negative = inhibition": "-0.104% (inactive)"}, {"smiles": "C=CCCCCCCCCC=O", "activity change, negative = inhibition": "-2.37% (inactive)"}, {"smiles": "CC(C)CCCC(C)N", "note": "(stereo not drawn)", "activity change, negative = inhibition": "-0.0659% (inactive)"}, {"smiles": "N=C(N)c1ccc2cc(OC(=O)c3ccc(N=C(N)N)cc3)ccc2c1", "activity change, negative = inhibition": "-8.32% (inactive)"}, {"smiles": "CCCCC/C=C\\CCC=O", "activity change, negative = inhibition": "5.19% (inactive)"}]}]}
